Most compounds without a hit are left out; they make up all but 3.2% or so of the library.
Mtb betalactam: beta-lactam sensitization of Mtb H37Rv. M. tuberculosis H37Rv growth with meropenem, percent inhibition. inhibition, % at 25 µM. 330,000 compounds, 0.27% hits; call rule not given here;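 further: growth measured after seven days incubation then overnight dye step; 0% = bacteria only wells and 100% = bacteria with antibiotic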
GDH-TPI counter-1: GDH-TPI coupled enzyme inhibition counter-screen. GDH-TPI coupled enzyme counterscreen, NADH absorbance. inhibition, % at 4.8 µM. 360,000 compounds, 1.2% hits. AID 588335; in the data active means inhibition above about 30%;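 further: 0% = DMSO wells and 100% = wells lacking the enzyme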
FBA Mtb inh: Mtb fructose-bisphosphate aldolase inhibition | purified M. tuberculosis FBA, fluorescence read-out | inhibition, % at 1 µM | 360,000 compounds, 2.3% hits | AID 588726;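 further: 0% = vehicle and 100% = reference inhibitor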
PriA SSB inh: inhibitors of Klebsiella pneumoniae PriA binding to SSB C-terminal tail | AlphaScreen SSBct-PriA binding, biotinylated peptide | inhibition, % at 33 µM | 430,000 compounds, 0.6% hits | AID 1272365; in the data active means inhibition mostly above about 37%, no sharp cut-off; inactive means mostly below about 20%;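 further: plate controls were negative control peptide for no effect and reference peptide for full effect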
Rv3671c inh: inhibitors of M. tuberculosis serine protease Rv3671c; inhibition, % at 5.96 µM; 320,000 compounds, 0.048% hits; in the data active means inhibition above about 38%;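 further: extracellular domain of Rv3671c used as enzyme; 0% = enzyme with DMSO and 100% = no enzyme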
Target sequence (P9WHR9 whole entry, looked up, the tested form may be a part): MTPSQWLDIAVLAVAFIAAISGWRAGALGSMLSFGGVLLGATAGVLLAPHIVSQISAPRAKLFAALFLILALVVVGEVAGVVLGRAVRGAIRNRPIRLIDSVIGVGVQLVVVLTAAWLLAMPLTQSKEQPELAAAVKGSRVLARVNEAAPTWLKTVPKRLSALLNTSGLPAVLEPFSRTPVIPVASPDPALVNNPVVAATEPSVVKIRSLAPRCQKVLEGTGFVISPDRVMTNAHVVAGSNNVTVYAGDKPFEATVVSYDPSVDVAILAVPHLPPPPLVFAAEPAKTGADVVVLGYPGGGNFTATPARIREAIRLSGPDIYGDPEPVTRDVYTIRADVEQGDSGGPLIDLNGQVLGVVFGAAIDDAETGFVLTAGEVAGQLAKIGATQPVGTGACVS
Mtb UGM inh: blocks M. tuberculosis UGM enzyme; P9WIQ1; 320,000 compounds, 0.06% hits; AID 504406; purified UGM, fluorescence polarization probe displacement; inhibition, % at 10 µM; in the data active means inhibition above about 10%, passing the limit was not always enough
Mtb FBA confirm: Mtb FBA inhibition, confirmed; shares compounds with FBA Mtb inh; purified M. tuberculosis FBA, fluorescence read-out; inhibition, % at 1 µM; 5,600 compounds, 78% hits; AID 651616;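 further: 0% = vehicle wells and 100% = reference inhibitor wells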
GDH-TPI counter-2: inhibits GDH-TPI coupling enzymes, flagging Mtb FBA hits; shares compounds with FBA Mtb inh; GDH-TPI coupled enzyme counterscreen, fluorescence; inhibition, % at 1 µM; 5,600 compounds, 81% hits; AID 652141; in the data active means inhibition above about 10%
The depositor's hits bear a star; i = inactive; u = inconclusive; x = no result shown; + = active, no number. Unless noted, no stated cut-off is given here; in the data, active means inhibition above about 27%; inactive means the rest.

SMILES	Mtb betalactam	GDH-TPI counter-1	FBA Mtb inh	PriA SSB inh	Rv3671c inh	Mtb UGM inh	Mtb FBA confirm	GDH-TPI counter-2
CC(C)(C)c1ccc(NC(=O)NCC#CCOc2ccccc2C(N)=O)cc1	x	x	x	5	x	x	x	x
COc1cc(NC(=O)c2cc(Cl)ccc2Cl)ccc1-c1cc2ccccc2oc1=O	u	21	8	-14	-16	1	x	x
COc1ccc2cc3cc(C(=O)NC4CC4)sc3nc2c1	38	23	102*	-14	0	1	130*	117*
O=C1NC(=O)c2c(NC(=O)C3CCCO3)cccc21 (stereo not given)	4	16	36*	-4	-5	-2	97*	88*
COc1ccccc1CCN=C(N)NS(=O)(=O)c1ccccc1F	7	3	51*	-6	5	5	+	175*
Nc1cccc2nc3ccccc3cc12	40	2	75*	-4	12	x	-1	2
O=C(O)c1ccc(N/N=C/c2ccc(-c3ccc(Cl)cc3Cl)o2)cc1	86	28	21	i	25	2	x	x
Cc1ccc(C)c(OCc2cc(C(=O)N(C)Cc3nccn3C)no2)c1	-13	-4	2	10	1	1	x	x
CC[C@@H](C)[C@H](NC(=O)Cc1c(C)c2c(cc(C)c3c(C)c(C)oc32)oc1=O)C(=O)O	4	10	27	-7	x	-3	x	x
Cn1cc(S(=O)(=O)Nc2nc3ccccc3nc2N2CCNC(=O)C2)cn1	x	x	x	-23	x	x	x	x
CC1(c2ccc3ccccc3c2)NC(=O)N(CC(=O)N2CCC(C(N)=O)CC2)C1=O (stereo not given)	-2	1	54*	-10	3	0	96*	63*
CCOc1ccc2oc(C(=O)NCC(C)(C)CN(C)C)c(C)c2c1	-7	12	44*	-5	-9	-2	116*	86*
O=C(Nc1nc2ccc(SC(F)F)cc2s1)c1ccc(NS(=O)(=O)c2ccc(F)c(F)c2)cc1	100	29	55*	4	-213	0	+	+
CC(C)N1CCN(C2CSCCSC2)CC1CCO (stereo not given)	4	12	52*	0	-1	-3	+	+
Cn1nc([N+](=O)[O-])c(C(C#N)c2nc3ccccc3n2C)c(Cl)c1=O (stereo not given)	2	9	-12	25	18	0	x	x
COc1ccc(OC)c(/C=C2\N=C(c3ccccc3)OC2=O)c1	61	8	0	-8	-2	8	x	x
O=c1[nH]c(=S)n(-c2ccc(Br)cc2)c(O)c1C=Nc1ccc(N2CCOCC2)cc1	0	16	-3	-8	-27	-1	x	x
Cc1cc(=O)oc2cc(NC(=O)C(CCCN=C(N)N)NC(=O)OCc3ccccc3)ccc12 (stereo not given)	68	18	37*	9	x	2	38*	23*
COc1ccc2oc(C(=O)Nc3nnc(C)s3)c(C)c2c1	-4	23	29*	1	-3	2	81*	63*
COc1ccc(C2C3=C(CC(C)(C)CC3=O)Nc3n[nH]c(C)c32)cc1 (stereo not given)	-9	7	25	2	10	1	x	x
Cc1cc(=O)oc2cc(Oc3ncnc4scc(-c5ccc(Br)cc5)c34)ccc12	x	x	x	1	x	x	x	x
O=C(CN1CCCC1)Nc1ccc(-c2nc3cc(NC(=O)CN4CCCC4)ccc3o2)cc1	u	24	107*	-6	-7	2	30*	24*
CCOC(=O)C1CCN(C(=O)c2cn(CCOC)c(=O)c3c2c2ccccc2n3C)CC1	4	11	46*	-1	4	x	84*	68*
Cc1ccc2cc(CCC#N)c(Cl)nc2c1	x	x	x	-13	x	x	x	x
Cc1[nH]n(-c2ccc(Br)cc2)c(=O)c1C=NNC(=O)c1ccccc1	x	x	x	-6	x	x	x	x
SMILES	Mtb betalactam	GDH-TPI counter-1	FBA Mtb inh	PriA SSB inh	Rv3671c inh	Mtb UGM inh	Mtb FBA confirm	GDH-TPI counter-2
COc1ccccc1C(=O)Nc1ccc(-n2nnn(CC(=O)NCc3ccco3)c2=O)cc1	x	x	x	-4	x	x	x	x
O=C(c1ccc2nsnc2c1)N1CCCC(c2nnc(-c3ccsc3)o2)C1 (stereo not given)	x	x	x	-10	x	x	x	x
O=C(NN=Cc1c(O)n(Cc2ccccc2)c(=O)[nH]c1=O)c1ccncc1	x	x	x	0	x	x	x	x
COC(=O)c1sc2nc(C)cc(C)c2c1N	-3	1	38*	-11	-18	-1	3	1
COc1ccc(OC)c(/C=N/NC(=O)c2[nH]ncc2Br)c1	3	21	39*	i	-11	8	+	+
Clc1ccc(CN2CCC(Cn3cccn3)CC2)cc1Cl	x	x	x	-12	x	x	x	x
Cc1ccc(C2N(C)C(=O)c3ccccc3N2C)cc1 (stereo not given)	-5	9	52*	-14	x	2	+	+

Screens: PubChem BioAssay, several laboratories
